Sampled rows, rich in hits. Any-hit rate of the full collection: about 6.5%.
Spn PMK inh – inhibitors of Streptococcus pneumoniae phosphomevalonate kinase; purified PMK, PK/LDH-coupled NADH absorbance 340 nm; inhibition, % at 10 µM; 0.49% of 65,000 active; AID 539;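 active means top-ranked compounds by inhibition in the single 10 µM screen, taking a fixed number of the strongest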;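 further: 0% = full reaction with DMSO carrier and 100% = background rate without enzyme reaction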
Fluor 339 460 – intrinsic fluorescence of library compounds, ex339/em460 – biochemical, MLSMR library, data from DPM-DC assay, artefact control, profiling panel; compound autofluorescence, ex339/em460 nm, NADH buffer; hits give high values; 1 = no-compound wells, NADH background; 5.5% of 65,000 active; fluorescence fold increase at 10 µM;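 active means at 10 µM, mean starting fluorescence two-fold or more over control wells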;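 further: signal is the first read of a kinetic run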
NADH enzymes – inhibitors of enzymes used to reach an NAD/NADH endpoint | coupled PK/LDH NADH assays, four targets | 0.02% of 65,000 active | IC50, µM (top dose mostly 10 µM), for inactives: top-dose inhibition | AID 774;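 active means single-dose screening hits from any of four coupled enzyme assays that gave an IC50 when retested across doses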;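 further: the DPM-DC format reads NADH fluorescence rather than 340 nm absorbance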
Spn MK inh – blocks S. pneumoniae mevalonate kinase | purified MK, PK/LDH-coupled NADH absorbance 340 nm | inhibition, % at 10 µM | 0.48% of 65,000 active | AID 555;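 active means ranked among the strongest by inhibition in the single 10 µM screen, a fixed top-ranked set picked for dose follow-up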
Spn DPM-DC inh – blocks S. pneumoniae diphosphomevalonate decarboxylase; purified DPM-DC, PK/LDH coupled NADH fluorescence; calls only at 10 µM; 0.49% of 65,000 active;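 active means the 320 compounds with the highest percent inhibition in the single-dose primary screen, excluding strongly autofluorescent ones, cut at about 32% in these data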;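 further: kinetic rate of NADH fluorescence loss reporting ADP formed by the decarboxylase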
Abs 340nm – compounds absorbing at 340 nm; AID 708; 65,000 tested, under 10 active; compound absorbance at 340 nm, fold over control; fold change at 10 µM;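 active means at 10 µM dose, initial 340 nm absorbance at least 2 fold that of control wells; inactive means change under 2 fold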;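 further: initial absorbance extrapolated from kinetic A340 decline of NADH oxidation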
* hit, by the source's call; i = inactive; nt = no result given; + = active, no number.

SMILES | Spn PMK inh | Fluor 339 460 | NADH enzymes | Spn MK inh | Spn DPM-DC inh | Abs 340nm
COc1ccc(CCNC(=O)C2CCN(S(=O)(=O)c3cnc[nH]3)CC2)cc1OC | 10 | 1 | 6% | 7 | i | 0.99
Cc1ccc2[nH]c3c(NCc4ccco4)ncnc3c2c1 | 1 | 3.8* | 3% | 4 | nt | 1.1
Cc1cc(=O)oc2cc3c(cc12)OCCN3 | 11 | 2.1* | 8% | 4 | nt | 1.1
NC(=O)c1cnccn1 | 0 | 1.1 | 0% | 1 | i | 1
CCSc1ccc2nnc(-c3ccc(F)cc3)n2n1 | 14 | 2* | 12% | 11 | i | 1
COc1cc2ccccc2cc1C(=O)OCC(=O)N1CCOCC1 | 13 | 5.1* | 7% | 0 | nt | 1
CCc1cc2c(=O)c(-c3nc4ccccc4n3C)c(C)oc2c(CN2CCN(C)CC2)c1O | 5 | 3.5* | 17% | 6 | + | 1.1
COc1ccccc1-c1nnc(SCC(=O)OC(C)C)o1 | 5 | 1.1 | 5% | 10 | i | 1
O=C(Cn1ncc2c1-c1ccccc1OC2)N1CCN(c2ccccn2)CC1 | 0 | 1.1 | 1% | 2 | i | 0.98
O=C(CSc1nnc2c3cc(F)ccc3nc(-c3ccccc3)n12)N1CCOCC1 | 8 | 1.1 | 4% | 6 | i | 1
COc1ccc(N2CCN(c3cc(C)c4ccc(O)cc4n3)CC2)cc1 | 5 | 2.1* | 3% | 0 | nt | 1.1
CS(=O)(=O)N(CCc1ccccc1)CC(=O)NCc1cccnc1 | 5 | 1 | 7% | 10 | i | 1
Cc1c(C(=O)Nc2ccc(F)cc2)oc2ccc(S(=O)(=O)N3CCCC3)cc12 | 12 | 1.1 | 7% | 7 | i | 1
c1ccc2c(c1)[nH]c1c(N3CCSCC3)ncnc12 | 14 | 0.21 | 10% | 5 | nt | 0.91
COc1ccc(OC)c2c1CCC2=O | 0 | 2.3* | 4% | 8 | nt | 1
Nc1c2c(nc3ccn(-c4ccccc4)c(=O)c13)CCCCC2 | 8 | 2.1* | 6% | 0 | i | 1
O=C(NC1CCCCC1)N(Cc1cc2cc3c(cc2[nH]c1=O)OCCO3)CC1CCCO1 (stereo not given) | 11 | 4.5* | 10% | 9 | nt | 1.1
CCC(=O)Nc1c(C)cc(C)cc1Cl | 18 | 1.1 | 9% | 8 | i | 1
O=C1CCCc2nc(N3CCc4ccccc43)ncc21 | 18 | 1.9 | 11% | 10 | i | 1.2
CC(=O)Nc1ccc2nc(-c3cccs3)[nH]c2c1 | 8 | 2.3* | 5% | 2 | nt | 1.1
c1ccc2c(c1)nc(NCC1CCCO1)c1nnnn12 (stereo not given) | 5 | 2.1* | 3% | 0 | nt | 1.1
COc1c(S(=O)(=O)N2CCCCC2)ccc2c(S(=O)(=O)N3CCCCC3)cccc12 | 5 | 1.1 | 5% | 9 | i | 1.1
CCc1cc2c(-c3ccccc3)cc(=O)oc2c(CN2CCOCC2)c1O | 4 | 2.5* | 6% | 14 | i | 1.1
CCC(=O)Nc1c(OC(=O)CC)ccc2c(C)cc(=O)oc12 | 17 | 2.1* | 9% | 1 | nt | 1.1
CCOC(=O)c1c(NC(=O)Cc2cccs2)sc2c1CCCC2 | 16 | 1.1 | 5% | 0 | i | 1
SMILES | Spn PMK inh | Fluor 339 460 | NADH enzymes | Spn MK inh | Spn DPM-DC inh | Abs 340nm
CC1(C)Cc2ccccc2-c2nc(NCCCO)n(-c3ccccc3)c(=O)c21 | 5 | 2.1* | 5% | 4 | nt | 1.1
COC(=O)C1=C(CSCc2ccco2)NC(=O)NC1c1cc(C)ccc1C (stereo not given) | 13 | 1 | 5% | 7 | i | 1
CCCN1CCN(CCCNC(=O)Cn2nc(-c3ccccc3)ccc2=O)CC1 | 27* | 1.1 | 11% | 7 | i | 1
Cc1ccc2cc(-c3noc(C4CCCO4)n3)c(=O)[nH]c2c1 (stereo not given) | 0 | 2.2* | 0% | 0 | nt | 1.1
Cc1c(O)ccc2c3c(c(=O)oc12)CCC(C)C3 (stereo not given) | 5 | 3.7* | 7% | 9 | nt | 1.1
CCC(=O)Nc1ccc(NC(=O)CSc2nnnn2C(C)C)cc1 | 5 | 1 | 2% | 12 | i | 0.97
CCNc1nnc(-c2ccccc2OC)s1 | 9 | 2.1* | 8% | 7 | nt | 1.1
O=C(Nc1ccc(-c2noc(-c3cccs3)n2)cc1)c1cccnc1 | 0 | 1.1 | 1% | 7 | i | 1
